Screens: PubChem, The Scripps Research Institute Molecular Screening Center
In the library only some 3.5% were active in any assay of this set; here they are far more common.
MITF primary: MITF inhibitors, primary screen, biochemical, AlphaScreen, human; Microphthalmia-associated transcription factor (Homo sapiens), O75030; inhibition, % at 2.6 µM; AlphaScreen MITF homodimerization, bead proximity signal; 650,000 compounds, 0.91% hits; AID 1259374, 2018; in the data active = inhibition above about 50%;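 note: 0% = vehicle wells with protein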
GPR151 ag: activators of human GPR151, primary screen, cell-based, PathHunter beta-arrestin, luminescence. G-protein coupled receptor 151 (Homo sapiens), Q8TDV0. PathHunter beta-arrestin GPR151 cells. activation, % at 11.2 µM. 650,000 compounds, 1% hits; in the data active = activation above about 4.9%;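 note: 0% = median of compound wells and 100% = cells with positive control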
TEAD-YAP inh: TEAD-YAP interaction inhibition, primary screen, TEAD-YAP interaction inhibitor project, luminescence, HEK-TIYL cells; TEAD-Gal4/YAP UAS-luciferase luminescence; inhibition, % at 9.12 µM; 640,000 compounds, 1.4% hits; in the data active = inhibition above about 32%;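 note: 0% = median of test compound wells and 100% = reference inhibitor wells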
FBW7 activator: FBW7 E3 ligase activators, primary screen, biochemical, AlphaScreen, human; F-box/WD repeat-containing protein 7 (Homo sapiens), Q969H0; AlphaScreen FBW7–phospho-cyclin E peptide binding, activator screen; normalized activity (activation), % at 26.1 µM; 650,000 compounds, 0.13% hits; in the data active = normalized activity above about 1.9%;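 note: purified mutant Fbw7 with reduced substrate affinity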
Target sequence (Q969H0 whole entry, looked up): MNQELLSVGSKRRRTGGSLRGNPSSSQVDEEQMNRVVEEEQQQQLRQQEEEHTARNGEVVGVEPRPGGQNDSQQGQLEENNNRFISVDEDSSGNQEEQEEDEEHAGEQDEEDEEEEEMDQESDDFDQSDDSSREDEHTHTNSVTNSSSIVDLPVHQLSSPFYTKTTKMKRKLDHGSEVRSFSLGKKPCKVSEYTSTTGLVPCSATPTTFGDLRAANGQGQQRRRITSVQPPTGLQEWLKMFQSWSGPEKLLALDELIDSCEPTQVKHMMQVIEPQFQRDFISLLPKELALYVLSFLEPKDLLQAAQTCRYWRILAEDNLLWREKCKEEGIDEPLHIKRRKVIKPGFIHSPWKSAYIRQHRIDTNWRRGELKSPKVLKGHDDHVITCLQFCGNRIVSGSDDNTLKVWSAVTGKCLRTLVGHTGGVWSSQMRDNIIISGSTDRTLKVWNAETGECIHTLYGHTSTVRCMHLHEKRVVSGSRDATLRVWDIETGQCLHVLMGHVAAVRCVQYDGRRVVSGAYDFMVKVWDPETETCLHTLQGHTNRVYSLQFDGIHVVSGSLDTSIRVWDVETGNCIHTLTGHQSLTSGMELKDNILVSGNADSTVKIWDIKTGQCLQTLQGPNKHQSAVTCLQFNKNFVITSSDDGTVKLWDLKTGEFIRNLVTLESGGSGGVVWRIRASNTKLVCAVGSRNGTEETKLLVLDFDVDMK
GPR151 conf act: GPR151 activators, triplicate retest, confirmation, cell-based, PathHunter beta-arrestin, luminescence | AID 1508609, 2020 | GPR151 PathHunter beta-arrestin cells, 90 min; % of EA-reagent control over plate median | activation, % at 11.2 µM | shares compounds with GPR151 ag | 6,700 tested, under 10 active;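 active = mean percent activation across replicates above the confirmation screen cutoff of 4.91%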
GPR119 counter: GPR119 activators in beta-arrestin cells, counter-screen for GPR151 activator project, cell-based, PathHunter beta-arrestin, luminescence, triplicate; shares compounds with GPR151 ag; 90 min; 0 = compound-well median, 100 = enzyme-acceptor control; activation, % at 11.2 µM; 6,700 compounds, 0.3% hits;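 active = mean percent activation in the counterscreen above 29.09%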;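 note: counterscreen on off-target GPR119 to flag nonselective hits from the GPR151 activator screen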
The depositor's hits bear a star; nt = no result given; ! = not confirmed by another sample.

SMILES | MITF primary | GPR151 ag | TEAD-YAP inh | FBW7 activator | GPR151 conf act | GPR119 counter
COc1ccc(NC(=O)NC2(C(=O)NCc3ccncc3)CCCCC2)cc1 | -14 | 1 | 6 | 0 | nt | nt
COc1cc(Nc2cc(N3CCN(c4ccccn4)CC3)ncn2)cc(OC)c1OC | -9 | -1 | -13 | 0 | nt | nt
Cc1ccc(-n2nc3c(c2NC(=O)c2cccc([N+](=O)[O-])c2C)CS(=O)(=O)C3)cc1 | -5 | -1 | 2 | 0 | nt | nt
Cc1nc(-c2c(C(F)(F)F)oc3c(CN(C)C)c(O)ccc3c2=O)cs1 | -2 | 5.1* | 10 | 0 | 0 | -5
C=CCn1cc(/C=c2\sc3n(c2=O)C(c2ccc(OC)cc2)C(C(=O)OCC)=C(C)N=3)c2ccccc21 (configuration not stated) | -8 | 5.0* | -2 | 0 | -1 | -18
CC(C)c1ccc(S(=O)(=O)NCCCCN2CCOC(c3ccccc3)C2)cc1 (configuration not stated) | 11 | -1 | -3 | 0 | nt | nt
COc1ccc(C(=O)NC(C)(C)CC(C)(C)C)cc1[N+](=O)[O-] | 11 | 6.6* | -10 | 0 | 0 | 0
CCCOc1ccc(C2C(C(=O)OC3CCCCC3)=C(C)NC3=C2C(=O)CCC3)cc1OC (configuration not stated) | 12 | 7.2* | 17 | 1 | -1 | -6
N#CC1=C(N)C(C#N)(C#N)C(c2ccccc2F)C2CN(Cc3ccccc3)CC=C12 (configuration not stated) | 8 | 1 | 4 | 0 | nt | nt
CN1CCN(C(=O)C2CCCN(c3ccc(-c4ccccc4)nn3)C2)CC1 (configuration not stated) | 27 | -2 | -18 | 1 | nt | nt
COC(=O)C1=C(C)NC(=O)CC1c1cccc(Oc2ccccc2)c1 (configuration not stated) | 10 | 8.3* | 11 | 0 | 1 | -5
Cn1cccc1C(=O)NC(=O)CSc1cccc[n+]1[O-] | -1 | 4.9* | -3 | 0 | 1 | 7
COc1ccc(C2C3=C(Nc4ncnn42)c2ccccc2OC3c2cccs2)cc1 (configuration not stated) | -9 | -1 | -5 | 0 | nt | nt
N#C/C(=C\c1ccc(F)cc1)C(=O)N1CCOCC1 | -8 | 6.3* | -34 | 0 | 1 | 6
CCCN1C(=O)CC(c2ccco2)Sc2ccccc21 (configuration not stated) | 4 | 5.3* | 1 | 0 | -1 | -1
CCCCOc1ccc(OCCN2CCN(C)CC2)cc1 | 1 | 0 | -28 | 0 | nt | nt
O=S(=O)(Nc1ccc(N2CCC(NCCc3cnccn3)CC2)cc1)c1ccccc1 | -11 | -1 | 2 | 0 | nt | nt
COc1cc(Cl)c(S(=O)(=O)N2CCN(Cc3ccccc3)CC2)cc1Cl | 11 | 6.5* | 5 | 0 | 0 | -17
COc1ccc(NC(=O)C(=O)NCCN2CCN(C(=O)c3c(F)cccc3F)CC2)cc1 | 11 | 5.8* | 4 | 0 | 0 | 12
CCCCC/C=C\C/C=C\C/C=C\C[C@H]1O[C@H]1CCCC(=O)O | -2 | 5.8* | nt | nt | 0 | 8
O=C(NCCN1CCN(S(=O)(=O)c2ccccc2)CC1)C(=O)NCc1ccco1 | -2 | 5.7* | 5 | 0 | 0 | -8
Cc1cccc(Cn2c(SCC(C)C)nc3c2c(=O)[nH]c(=O)n3C)c1 | 19 | 5.2* | 2 | 1 | 0 | 1
Cn1ccnc1N1CCN(C(=O)Cc2cccc3ccccc23)CC1 | 4 | -1 | -3 | 0 | nt | nt
NC(=O)c1ccc(-n2c(CCC(=O)O)ccc2-c2ccc(F)cc2)cc1 | 10 | 9.7* | -5 | 0 | -1 | -11
O=C1CCC(=O)N1c1ccc(CSc2nnnn2C2CCCCC2)cc1 | -2 | 6.9* | -6 | 1 | 0 | -4
SMILES | MITF primary | GPR151 ag | TEAD-YAP inh | FBW7 activator | GPR151 conf act | GPR119 counter
COc1ccc(-c2nc3cc(N)ccc3o2)cc1Br | -7 | -1 | -19 | 0 | nt | nt
COc1ccc(N2CCN(C3CC(=O)N(c4ccc(C(=O)O)cc4)C3=O)CC2)cc1 (configuration not stated) | 13 | 6.0* | 5 | 0 | 0 | 4
COc1ccc(/C=C/c2nc(-c3cccnc3)no2)cc1OC | -2 | 8.7* | -66 | 0 | 0 | -15
CCOC(=O)C1=C(C)NC(N)=C(C#N)C1c1ccncc1 (configuration not stated) | 1 | 0 | 7 | 0 | nt | nt
CCN1C(=O)[C@H]2[C@H]3[C@H](O)[C@H](O)C/C(=N\OCC(C)C)[C@@H]3CC[C@H]2C1=O | 14 | 6.6* | nt | 0 | 0 | 12
COc1ccc(CN2CCN(CCCc3ccccc3)C(CCO)C2)cc1OC (configuration not stated) | 7 | 0 | 2 | 0 | nt | nt
CC(C)n1cnc2c(NCCO)nc(N3CCCC3CO)nc21 (configuration not stated) | 0 | -1 | 17 | 0 | nt | nt
Cc1cccc(NC(=O)CCC2CCN(C(=O)c3cc(C)nc(C)n3)CC2)c1 | 8 | 5.2* | 4 | 0 | 1 | 14
O=C(CN1CCCCC1)Nc1c2c(nc3ccccc13)N(c1ccccc1)CC2 | 32 | 1 | 0 | 0 | nt | nt
Cc1cc(S(=O)(=O)NC2CCCCC2)ccc1OCC(=O)NC(C)C | -9 | 1 | 8 | 0 | nt | nt
COc1cccc(NC(=O)c2cccn(OCc3ccccc3F)c2=O)c1 | -30 | 6.2* | -17 | 0 | 0 | 6
CC(C(=O)O/N=C(\N)c1ccncc1)c1ccc([N+](=O)[O-])cc1 (configuration not stated) | 16 | 21* | 6 | 1 | 0 | -1
Cc1cccc(-n2nnnc2SCC(=O)c2ccccc2)c1 | -5 | 0 | -33 | 0 | nt | nt
COc1cc(-c2nc(Nc3cc(Sc4ccc(F)cc4)cc([N+](=O)[O-])c3)c3ccccc3n2)cc(OC)c1OC | 5 | 0 | -3 | 0 | nt | nt
Nc1cccc(C(=O)OCC(=O)NC2CCCc3ccccc32)c1 (configuration not stated) | 4 | 5.2* | 9 | 0 | -1 | -2
O=P(CCO)(c1ccccc1)c1ccccc1 | 17 | -2 | 1 | 0 | nt | nt
COc1ccc(OC)c(NC(=O)c2ccccc2C(F)(F)F)c1 | -5 | 6.6* | 6 | 0 | 1 | -2
CSc1nc(N)c2c(n1)NC1=C(C(=O)CC(C)(C)C1)C2c1ccncc1 (configuration not stated) | 12 | -1 | -4 | 0 | nt | nt
COc1ccc(C(=O)/C=C/Nc2cccc([N+](=O)[O-])c2)cc1OC | -1 | 8.7*! | -36 | 0 | 0 | -9
COc1ccc(C(=O)NC2(C(F)(F)F)NC(=O)N(c3ccc(C)cc3)C2=O)cc1 (configuration not stated) | 13 | -1 | 0 | 0 | nt | nt
O=C(O)c1cccnc1Sc1ccc(S(=O)(=O)N2CCOCC2)cc1[N+](=O)[O-] | 7 | 1 | 0 | 0 | nt | nt
